Data reported in the supplement of paper PMC7556523.
Unmarked numbers belong to inactive results.

Legend:
[1] = test system: Sporothrix brasiliensis CBS 133006; assay: growth inhibition relative to untreated control; higher = more growth inhibition (more antifungal activity), active = 80 or more; extreme values may be limits of the assay; details: 1 µM; 48 h
Procedure, shortened: (§1)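 Library compounds at a final 1 μM were incubated with yeast-form cells of the reference isolates (1 x 10^5 CFU/ml) for 48 h at 35°C in 5% CO2. Growth was judged by inverted light microscopy and measured spectrophotometrically in quadruplicate runs. Values give percent growth inhibition relative to untreated cells.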

[2] = test system: Sporothrix schenckii ATCC 32286; assay: as above; details: 1 µM; 48 h
Procedure, shortened: as §1

SMILES | growth inhibition [1] | growth inhibition [2]
O=C(Nc1c(O)cccc1-c1nc2c(C(=O)O)cccc2o1)c1cc(-c2ccccc2)on1 | 38.2% | 3.75%
CC(C)/N=c1\cc2n(-c3ccc(Cl)cc3)c3ccccc3nc-2cc1Nc1ccc(Cl)cc1 | 7.25% | 12.2%
COc1ccc(-c2nn(C(C)C)c3ncnc(N)c23)cc1OC | 6% | 14.2%
Oc1c(I)cc(I)c2cccnc12 | 99.5% (active) | 94.5% (active)
Cc1cc2nc(NC(=O)C(C)(C)C)nc(Cl)c2n1Cc1ccc(Cl)cc1 | 14.8% | 2.5%
CCc1ccc([C@@H]2C[C@H](C(F)(F)F)n3ncc(C(=O)NCc4ccc(OC)cc4)c3N2)cc1 | 15.5% | 12.2%
C[C@H]1c2cccc(O)c2C(=O)C2=C(O)[C@]3(O)C(=O)C(C(N)=O)=C(O)[C@@H](N(C)C)[C@@H]3[C@@H](O)[C@@H]21 | 9.12% | 10.5%
COc1ccc(Oc2ccc([C@@H](C)N(C)c3ncc4c(N)nc(N)nc4n3)cc2)cc1 | 5.75% | 4.25%
COc1cccc(NC(=O)c2c(NC(=O)c3cccnc3)sc3c2CCC3)c1 | 15.8% | 13.8%
Cc1ccc(NC(=O)c2nc[nH]c2C(=O)Nc2nc3ccccc3[nH]2)c(C)c1 | 17.8% | 1.25%
Cc1ncc(-c2ccnc(Nc3ccc(S(C)(=O)=O)cc3)n2)n1C(C)C | 37% | 2.5%
COc1cccc(OCC(=O)c2ccc(Br)cc2)c1 | 16% | 22%
C[C@H]1COc2c(N3CCN(C)CC3)c(F)cc3c(=O)c(C(=O)O)cn1c23 | 0% | 0%
CN1CCN(c2nccc3nc(-c4ccc(F)c(F)c4)[nH]c23)CC1 | 0% | 0%
CCc1nc2ccc(Cl)cn2c1C(=O)NCc1ccc(N2CCC(c3ccc(OC(F)(F)F)cc3)CC2)cc1 | 10.2% | 2.25%
CS(=O)(=O)Cc1nc2ccccc2oc1=O | 21.8% | 4.75%
O=C(C1CCN(c2nnnn2-c2ccccc2)CC1)N1CCc2ccccc2C1 | 2.5% | 3%
FC(F)(F)c1cccc(-c2nc3c(NCc4ccncc4)nccc3[nH]2)c1 | 38% | 4%
Cc1cc(Nc2ccncc2)n2nc(C)c(-c3ccccc3Cl)c2n1 | 5% | 4.75%
CNCCC(Oc1ccc(C(F)(F)F)cc1)c1ccccc1 (stereo not drawn) | 7.75% | 2%
O=C(NCCc1ccccc1)c1cc(-c2cccnc2)cnc1NCC1CC1 | 0% | 0%
Cc1cc(NCC(C)C)c2[nH]nc(-c3ccccc3)c2n1 | 4.5% | 0.75%
CCc1cc(=O)n(C)c(SC(C)C(=O)Nc2ccc(F)cc2)n1 (stereo not drawn) | 9.25% | 13.5%
CN1CCCC1CCO[C@](C)(c1ccccc1)c1ccc(Cl)cc1 (stereo partly drawn) | 11.8% | 14.8%
CN(C(=O)c1cc2c(-c3cncnc3)cccc2[nH]1)c1ccccc1 | 8.25% | 3.25%

SMILES | growth inhibition [1] | growth inhibition [2]
c1ccc(C[C@@H]2CN(c3nccc(Oc4ccc(-n5ccnc5)cc4)n3)CCN2)cc1 | 10.2% | 9.5%
COc1cc2ncnc(NC3CCN(Cc4ccccc4)CC3)c2cc1OC | 8% | 0%
CCC(Sc1nc2ccccc2o1)C(=O)Nc1nnc(C)s1 (stereo not drawn) | 16% | 3.25%
Cc1ccc(NC(=O)c2cc(S(=O)(=O)NC(C)(C)C)ccc2C)nc1 | 4.25% | 0%
Cc1nn(C(=O)Nc2cccc(C(F)(F)F)c2)c(C)c1Sc1ncccn1 | 28.2% | 15.2%
CCCNC(=O)N1CCC2(CC1)CC(=O)c1cc(C)ccc1O2 | 2.25% | 2.25%
CC(=O)Nc1ccc(-c2noc(CC3CCCN(Cc4cccc(F)c4C)C3)n2)cc1 (stereo not drawn) | 10.2% | 0.5%
CNc1nnc(Sc2cnn(-c3ccccc3)c(=O)c2Cl)s1 | 6% | 0%
Cc1ccc(-c2cc(C(=O)Nc3cccnc3)c3cc(Br)ccc3n2)cc1 | 25.2% | 0%
CCOC(=O)c1noc(N)c1-c1ccccc1 | 16.5% | 0%
CN(C)CCNC(=O)N1CCCN(c2ncnc3cc(-c4ccccc4)sc23)CC1 | 10.5% | 13.2%
CC(Oc1cccc(Cl)c1)C(=O)Nc1ccc2oc(-c3ccncc3)nc2c1 (stereo not drawn) | 20% | 4.25%
N=C(N)Nc1ccc(-c2ccc(-c3ccc(NC(=N)N)cc3Cl)o2)c(Cl)c1 | 19.8% | 0%
COc1ccc(C(=N)N)cc1-c1cn(-c2ccc(C(=N)N)cc2)nn1 | 51.8% | 0%
Nc1ncnc2[nH]nc(Cc3cccc4ccccc34)c12 | 6.25% | 0%
CC(C)(C)C(=O)N(CCCCCCN1C[C@H](O)[C@@H](O)[C@H](O)[C@H]1CO)C1CCCCCC1 | 6.25% | 8%
COc1cncc(-c2cncc(N3CCN(c4ccncc4)CC3)n2)c1 | 34.2% | 0%
CC(C)(C)c1ccc(N[C@@H]2CCCC[C@H]2NC(=O)c2ccco2)cc1 | 7.25% | 0.75%
COc1ccc(Nc2ccccc2NC(=O)c2ccc(O)nc2)cc1 | 14.2% | 4.25%
CC(c1cc(Cl)cc(Cl)c1)N(C)c1ncc2c(N)nc(N)nc2n1 (stereo not drawn) | 11.2% | 16.5%
OCCc1ccc(Nc2nccc(-c3nnc4ccccn34)n2)cc1 | 28.2% | 2.5%
CC1COC2(CCN(c3nc(=O)c4cc(C(F)(F)F)cc([N+](=O)[O-])c4s3)CC2)O1 (stereo not drawn) | 15% | 1.5%
CC1=NN(c2nc3ccccc3s2)C(=O)C1Cc1cccc2ccccc12 (stereo not drawn) | 17.2% | 14.8%
O=C(NC1CCCCC1)N1CCN(Cc2ccc3c(c2)OCO3)CC1 | 9.25% | 17.2%
COc1cc(OC)cc(C(=O)NCC2Cc3cc(Cl)cc(-c4ccncc4)c3O2)c1 (stereo not drawn) | 17.5% | 2%

SMILES | growth inhibition [1] | growth inhibition [2]
Cc1nc2ccccn2c1C(=O)NCc1ccc(Cl)cc1 | 14% | 16%
CC(C)(C)OC(=O)N1CCN(c2nccc(-c3ccc(-c4ccc(Cl)cc4)s3)n2)CC1 | 8% | 1%
COc1ccccc1CNC(=O)c1cc(C2CC2)nc2c1cnn2C(C)C | 27.8% | 0%
CN1CCN(c2nccc3[nH]c(-c4cccc(F)c4)cc23)CC1 | 2.5% | 19.5%
CNC1C(OC2C(OC3C(O)C(O)C(N=C(N)N)C(O)C3N=C(N)N)OC(C)C2(O)C=O)OC(CO)C(O)C1O (stereo not drawn) | 6% | 0%
CC(=O)OCC1OC([S-])C(OC(C)=O)C(OC(C)=O)C1OC(C)=O.CCP(CC)CC.[Au+] (stereo not drawn) | 25.5% | 55%
CCC(Sc1nc2ccccc2o1)C(=O)Nc1nccs1 (stereo not drawn) | 5.75% | 15.5%
Cc1ccccc1C(=O)N1N=C(Nc2ccccc2)SC1(C)C | 10.5% | 16%
O=[N+]([O-])c1cn2c(n1)OC[C@@H](OCc1ccc(OC(F)(F)F)cc1)C2 | 9% | 10.2%
COc1ccc(C2(C(=O)Nc3ccc(Br)cc3)CCCC2)cc1 | 59.8% | 13%
CCCc1ccc(S(=O)(=O)Nc2ccc(CN3CCN(CC4CC4)CC3)cc2)cc1 | 25.5% | 2.25%
c1ccc(Oc2ccc(-c3cncc(-c4ccc5[nH]ccc5c4)n3)cc2)cc1 | 8% | 12.5%
N#Cc1nc(-c2ccccc2)oc1S(=O)(=O)c1ccc(Cl)cc1 | 48.8% | 6.25%
Cc1cc(Cl)ccc1NC(=O)CCc1ccc(S(=O)(=O)NCC(C)C)cc1 | 9.75% | 0%
CCCCOC(=O)Nc1cc2nc(C3CCCCC3)[nH]c2cc1N1CCCC1 | 11% | 0%
O=C(Nc1cnc2ccccc2c1)c1cccc(-n2cnnn2)c1 | 0% | 4.75%
COC(=O)c1ccc(F)cc1NS(=O)(=O)c1cccc(-c2cnn(Cc3ccccc3)c2)c1 | 12% | 20.2%
O=C(C1CCN(c2nnc(-n3cccc3)s2)CC1)N1CCC(Cc2ccccc2)CC1 | 7.5% | 0.5%
O=C(NC1=NCCS1)c1sc2cc(F)ccc2c1Cl | 0.75% | 0%
NCC(=O)N1CCn2c(nc(-c3ccccc3)c2Nc2ccc3c(c2)OCO3)C1 | 0% | 0.5%
CC[C@@H](CO)NCCN[C@@H](CC)CO | 6.75% | 12.2%
Cc1cccc(-c2nc(Nc3ccncn3)c3sccc3n2)n1 | 1% | 9.75%
NC(CC(=O)c1ccc(Cl)cc1Cl)C(Cl)(Cl)Cl (stereo not drawn) | 9.25% | 14%
Brc1cncc(-c2cc(NCCCn3ccnc3)nc(-c3ccccc3)n2)c1 | 22% | 3.5%
